Screening results deposited in PubChem by several laboratories.
KKLEB cytotox: reduces viability of KKLEB cystic fibrosis airway cells. 360,000 compounds, 0.36% hits. AID 602141. activity change (cytotoxicity), % at 5 µM. KKLEB CF airway cells viability, ATPlite luminescence, overnight; stronger effect = lower value; cells stimulated with P. aeruginosa culture filtrate;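 active means corrected activity change at or below -50% at 5 µM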
HIF-2a block: blocks HIF-2a reporter activity; inhibition, % at 18.8 µM; 360,000 compounds, 0.72% hits; 786-0 RCC cells HIF-2a reporter, luciferase luminescence, overnight; AID 624352;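 active means inhibition of the luminescence signal of 40% or more relative to plate controls, in a single-dose primary screen at 18.75 µM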
CF NFkB inh: inhibitors of cystic fibrosis induced NF-kB; 360,000 compounds, 0.86% hits; KKLEB NF-kB-GFP reporter, PAF-induced, GFP fluorescence overnight; inhibition, % at 5 µM;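 active means at least 50% inhibition at 5 µM, scaled per plate between neutral and stimulator controls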;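 further: PAF is a Pseudomonas aeruginosa culture filtrate used as stimulus; plate controls were PAF-stimulated DMSO wells for no effect and unstimulated DMSO wells for full effect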
Peg3 prom inh-1: Peg3 promoter activity inhibition | inhibition, % at 20 µM | HeLa PEG-Prom luciferase reporter, luminescence, overnight | 360,000 compounds, 1.7% hits;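 active means inhibition of at least 50% at 20 µM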
TRPM1 prom inh: reduces MITF-dependent TRPM1 promoter luciferase signal | 330,000 compounds, 0.83% hits | inhibition, % at 12.5 µM | SK-MEL-5 TRPM1 promoter luciferase, 24 h;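 active means mean inhibition across replicates of 60% or more, whatever share of single replicates reaches that level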
CHOP inh: CHOP inhibition in unfolded protein response; CHO-K1 CHOP-promoter luciferase, tunicamycin-induced, 15-18 h; inhibition, % at 10 µM; 220,000 compounds, 3.8% hits;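 active means compounds that reduced the stress-induced luciferase reporter signal by more than about 70% of percent inhibition, limit read from the data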;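 further: 0% = tunicamycin plus vehicle and 100% = wells without tunicamycin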
Peg3 prom inh-2: Peg3 promoter inhibition confirmation; 1,300 compounds, 84% hits; HeLa PEG-Prom luciferase reporter, luminescence, overnight; shares compounds with Peg3 prom inh-1; inhibition, % at 20 µM; AID 602417;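 active means at 20 µM dose, 40% or more inhibition averaged across four replicates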
Starred values were filed as active, the others as inactive. The list is not random: actives were taken first. Their share in the collection is about 4.3%.

`O=C(O)C(CCCCNS(=O)(=O)c1ccc(F)cc1)NS(=O)(=O)c1ccc(F)cc1` (stereo not given) gave KKLEB cytotox 0, HIF-2a block 8, CF NFkB inh -17, Peg3 prom inh-1 11 and TRPM1 prom inh -4.
`CCOCCSc1n[nH]c(=O)n1CCc1ccccc1` gave KKLEB cytotox 1, HIF-2a block 8, CF NFkB inh -4, Peg3 prom inh-1 3 and TRPM1 prom inh -5.
Cc1ccc(O)c(N=Nc2nccs2)c1 was read as KKLEB cytotox 4, HIF-2a block -6, CF NFkB inh 8, Peg3 prom inh-1 -6 and TRPM1 prom inh 20.
`CC(C)Cc1ccc(C(C)C(N)=NCCc2ccccc2)cc1` (stereo not given) gave KKLEB cytotox -28, HIF-2a block 10, CF NFkB inh 10, Peg3 prom inh-1 104*, TRPM1 prom inh 71* and Peg3 prom inh-2 99*.
`Cc1cc(C)c(C(O)c2ncc(-c3ccccc3Cl)[nH]2)c(C)c1` (stereo not given) gave KKLEB cytotox -26, HIF-2a block -2, CF NFkB inh 29 and Peg3 prom inh-1 3.
CC(C)N1C/C(=C/c2ccsc2)C(=O)/C(=C/c2ccsc2)C1 was read as KKLEB cytotox 8, HIF-2a block 29, CF NFkB inh -54, Peg3 prom inh-1 103*, TRPM1 prom inh 101*, CHOP inh 66 and Peg3 prom inh-2 35.
Screening Cc1ccc2nc(SCC(=O)N3CCC(Cc4ccccc4)CC3)nc(=O)n2c1 returned KKLEB cytotox 1, HIF-2a block 0, CF NFkB inh 0, Peg3 prom inh-1 10 and TRPM1 prom inh -3.
Cc1ccc(SC(c2ccc(C)cc2)C(Cn2cncn2)C(=O)c2ccccc2)cc1 (stereo not given) was read as KKLEB cytotox -2, HIF-2a block 15, CF NFkB inh 6, Peg3 prom inh-1 29, TRPM1 prom inh 4 and CHOP inh 34.
`CCN(CC(=O)NCc1ccc(Cl)cc1)C(=O)CSCC(=O)Nc1cccc(C)c1` gave KKLEB cytotox -5, HIF-2a block 5, CF NFkB inh -15, Peg3 prom inh-1 -5 and TRPM1 prom inh 0.
`Cc1cc(S(=O)(=O)c2ccc(Cl)cc2)nc(S(=O)(=O)c2ccc(Cl)cc2)c1C#N` gave KKLEB cytotox -93*, HIF-2a block 89*, CF NFkB inh 88*, Peg3 prom inh-1 113* and Peg3 prom inh-2 97*.
For O=C(Oc1c(CN2CCOCC2)cc(Cl)c2cccnc12)c1ccccc1Cl the results were KKLEB cytotox 12, HIF-2a block 5, CF NFkB inh 23, Peg3 prom inh-1 50*, TRPM1 prom inh 76*, CHOP inh -5 and Peg3 prom inh-2 43*.
For Cn1c2ccccc2c2ccc3c(c21)C(=O)C=CC3=O the results were KKLEB cytotox -12, HIF-2a block -12, CF NFkB inh 33, Peg3 prom inh-1 104*, TRPM1 prom inh 89* and Peg3 prom inh-2 101*.
`C/C(=N\NC(=O)c1ccccc1Cl)c1ccccn1` gave KKLEB cytotox 4, HIF-2a block -158, CF NFkB inh -26, Peg3 prom inh-1 -20 and TRPM1 prom inh 57.
For CCCN(c1ccc(OCC)cc1)c1ncnc2nc[nH]c12 the results were KKLEB cytotox -5, HIF-2a block -8, CF NFkB inh 18, Peg3 prom inh-1 -13, TRPM1 prom inh -27 and CHOP inh 21.
Screening CCCCCCCNC(=O)C1(CC2CC(c3ccccc3)=NO2)CCNCC1 (stereo not given) returned KKLEB cytotox -5, HIF-2a block -11, CF NFkB inh 10, Peg3 prom inh-1 94*, TRPM1 prom inh -1 and Peg3 prom inh-2 79*.
Screening O=C(Nc1ccc([N+](=O)[O-])cc1)C(=O)Nc1cccc(C(=O)O)c1 returned KKLEB cytotox 12, HIF-2a block 80*, CF NFkB inh -26, Peg3 prom inh-1 64*, CHOP inh 102* and Peg3 prom inh-2 68*.
